The sample as a whole holds a higher share of hits than the screen did.
ERp5 block: inhibitors of human ERp5. 0.05% of 350,000 active. Q15084. inhibition, % at 9.99 µM. ERp5 insulin aggregation, absorbance 650 nm, 90 min;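 active = mean replicate inhibition above about 25%, with every replicate also reaching it, limit read from the data, passing the limit was not always enough; inconclusive = only one of those two criteria met; inactive = neither criterion met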
PDI turbidity: blocks human protein disulfide isomerase activity | P07237 | PDI insulin aggregation turbidity, A650, 90 min | inhibition, % at 10 µM | 0.052% of 350,000 active;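 active = mean inhibition across replicates of 30% or more, whatever share of single replicates reach that level; inconclusive = mean inhibition below 30% while every single replicate reaches 30%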
Target sequence (P07237 whole entry, looked up): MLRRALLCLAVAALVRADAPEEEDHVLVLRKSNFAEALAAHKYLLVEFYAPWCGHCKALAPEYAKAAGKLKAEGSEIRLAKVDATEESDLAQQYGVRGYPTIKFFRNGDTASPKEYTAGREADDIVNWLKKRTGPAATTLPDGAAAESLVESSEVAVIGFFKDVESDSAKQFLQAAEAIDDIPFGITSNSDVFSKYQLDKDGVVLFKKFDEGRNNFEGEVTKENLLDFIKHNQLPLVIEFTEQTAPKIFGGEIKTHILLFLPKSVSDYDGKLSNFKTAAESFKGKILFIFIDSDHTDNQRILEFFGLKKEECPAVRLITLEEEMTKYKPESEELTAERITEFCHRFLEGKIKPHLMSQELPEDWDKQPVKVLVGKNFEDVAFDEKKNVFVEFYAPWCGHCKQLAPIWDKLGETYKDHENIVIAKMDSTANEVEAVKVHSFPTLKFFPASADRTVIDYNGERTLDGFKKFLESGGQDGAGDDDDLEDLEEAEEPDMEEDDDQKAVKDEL
PglD inh: blocks C. jejuni PglD acetyltransferase activity; 0.098% of 360,000 active; purified PglD enzyme, DTNB colorimetric CoA detection; inhibition, % at 12.5 µM; in the data active = inhibition above about 16%, passing the limit was not always enough; inconclusive = no clear call, values can overlap the other calls
ALR inh: human ALR oxidase inhibition via reduced H2O2 | purified ALR, DTT oxidation, H2O2 HRP-luminol luminescence | inhibition, % (no concentration beside the values) | 3.8% of 290,000 active;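 active = mean replicate inhibition above about 79%, with every replicate also reaching it, limit read from the data; inconclusive = only one of the two criteria met; inactive = mean below limit and not every replicate reaching it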
ARNT-TACC3 inh: disruptors of human ARNT/TACC3 interaction; Q9Y6A5; AlphaScreen His-ARNT PAS-B/GST-TACC3 binding, luminescence; TACC3 fragment carries E629A point mutation; inhibition, % at 9.99 µM; 0.66% of 390,000 active; AID 623870;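 active = mean inhibition of replicates at least 50% and at least half of replicates each reaching 50%; inconclusive = half or more replicates reach 50% but mean below 50%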
CendR NRP1 mod: alters CendR peptide binding to human NRP-1 | O14786 | FAM-RPARPAR peptide binding to NRP-1, fluorescence polarization | inhibition, % at 25 µM | 0.85% of 360,000 active | AID 602438;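 active = inhibition or corrected inhibition above about 18%, plus a signal ratio from 0.5 to 1.5, limit read from the data, passing the limit was not always enough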
Numbers stand for hits; i = inactive; ? = inconclusive; nt = no result given.

SMILES	ERp5 block	PDI turbidity	PglD inh	ALR inh	ARNT-TACC3 inh	CendR NRP1 mod
O=C(C1CC1)N1CC2(C1)[C@H](c1ccccc1)[C@@H](CO)N2Cc1cncnc1	i	nt	nt	nt	nt	nt
O=C(Nc1ccccc1C(=O)O)c1cccc(NS(=O)(=O)c2ccc(Br)cc2)c1	i	i	i	i	i	i
COc1ccc(NC(=O)Nc2ccc3c(c2)C(=O)N([C@H](C)CO)C[C@H](C)[C@@H](CN(C)CC2CCCCC2)OCCCC[C@H](C)O3)cc1	i	nt	i	nt	i	nt
Cc1ccc(CNC(=O)C(Cc2ccccc2)NS(=O)(=O)c2ccc3c(c2)CCC(=O)N3)cc1 (stereo unspecified)	i	i	i	i	i	i
CC(=O)Nc1ccc(NC(=O)CSc2ccc(-c3ccco3)nn2)cc1	i	i	nt	96	i	i
CCCC(c1nnnn1C(C)(C)C)N1CCN(c2ccccc2)CC1 (stereo unspecified)	i	i	i	98	i	i
O=C(O)CN(CC(=O)O)CC(=O)O	i	i	i	nt	65	i
COc1ccccc1CNc1ccc(N2CCCCC2)cc1	nt	i	i	98.1	i	i
COc1cccc(C2C=C(c3cccs3)Nc3ncnn32)c1OC (stereo unspecified)	nt	i	i	i	28	i
c1ccc(-c2nc3ccccc3nc2-c2ccccn2)nc1	nt	i	nt	i	i	i
Cn1c(N)c(N2CCN(c3ccccc3)CC2)c(=O)[nH]c1=O	i	i	i	98	nt	i
O=C1CCc2cc(S(=O)(=O)NC(Cc3ccccc3)C(=O)NC3CCCC3)ccc2N1 (stereo unspecified)	i	i	i	84	i	i
Cc1cc(=O)oc2c3c(cc(OCC(=O)N4CCC[C@H]4C(=O)O)c12)OC(C)(C)CC3	i	nt	i	i	32	i
Cc1ccc(-c2cc(C(=O)Nc3c(C)n(C)n(-c4ccccc4)c3=O)[nH]n2)c(O)c1C	i	i	nt	97	i	i
O=C(CN1CCN(c2ccc(F)cc2)CC1)NCc1ccc(F)cc1	i	i	i	nt	i	i
Oc1cc(Nc2cccnc2)cc2cccnc12	i	i	i	90	58	i
CCCCC(CCC(=O)O)(C(=O)OCC)c1csc(Nc2ccc(C)cc2)n1 (stereo unspecified)	i	i	nt	99	i	i
CCOC(=O)c1ccc(NC(=O)c2ccc(NS(C)(=O)=O)cc2)cc1	nt	i	i	i	i	i
C/C=C/c1ccc2c(c1)O[C@H](CN(C)C(=O)Cc1ccccc1)[C@@H](C)CN([C@@H](C)CO)S2(=O)=O	i	nt	i	nt	i	nt
C[C@H](CO)N1C[C@H](C)[C@@H](CN(C)Cc2ccc(C(=O)Nc3ccccc3N)cc2)Oc2ccc(N(C)C)cc2CC1=O	i	nt	i	nt	45	nt
O=C(CCN1CCOCC1)N1CCCC(Nc2ccc(F)cc2)C1 (stereo unspecified)	i	i	i	i	i	i
C/C=C/c1cnc2c(c1)C(=O)N([C@@H](C)CO)C[C@H](C)[C@@H](CN(C)C(=O)CN1CCOCC1)O2	i	nt	i	nt	i	nt
CCOc1cc(C(=S)N2CCOCC2)ccc1OC(=O)c1ccccc1	i	i	i	i	i	i
COCCn1c(-c2ccccc2)nc2ccccc21	nt	i	i	nt	i	i
O=C(Nc1ccc(F)cc1)N1CCCCN2[C@H](CO)[C@@H](c3ccc(C#CC4CC4)cc3)[C@H]2C1	i	nt	i	nt	i	nt
SMILES	ERp5 block	PDI turbidity	PglD inh	ALR inh	ARNT-TACC3 inh	CendR NRP1 mod
CO[C@H]1CN(C)C(=O)c2cc(NS(=O)(=O)c3ccc(Oc4ccccc4)cc3)ccc2OC[C@@H](C)NC[C@@H]1C	i	nt	i	nt	i	nt
O=C(C[C@H]1C[C@@H]2c3cc(NC(=O)C4CCC4)ccc3O[C@@H]2[C@@H](CO)O1)NCCc1ccccc1	i	nt	i	nt	i	nt
O=C(CSc1nnnn1-c1ccc(F)cc1)c1ccc(O)c(O)c1	i	i	i	98	i	i
c1ccc(-c2noc(CN3CCN(c4ccccc4)CC3)n2)cc1	i	nt	i	82	i	i
CCN(CC)c1ccc(NC(=O)CN(C)Cc2cccs2)cc1	i	i	i	99.0	nt	i
CCN1[C@@H]2c3ccc(-c4ccccc4OC)c(=O)n3C[C@@H]2[C@@H](CO)[C@@H]1C(=O)NCCCN(C)C	i	nt	nt	nt	nt	nt
COc1cc(C2(c3ccc(O)c(OC)c3)C(=O)Nc3c(C)cc(Br)cc32)ccc1O	i	i	i	79.7	i	i
CC1CCC(NC(=O)C2CCC(CNS(=O)(=O)c3cccc4cccnc34)CC2)CC1 (stereo unspecified)	i	i	i	i	i	21
Cc1noc(C)c1NC(=O)NCC[C@H]1CC[C@@H](NC(=O)c2ccncc2)[C@H](CO)O1	i	nt	i	nt	i	nt
O=C1NN(c2cccc(Br)c2)C(=O)/C1=C\c1ccccc1	i	i	i	89	i	i
COc1cc(OC)c(OC)cc1/C=N/NC(=O)c1cc(-c2cccn2C)n[nH]1	nt	i	i	i	i	i
O=C(O)Cn1cc(C(=S)N2CCOCC2)c2ccccc21	nt	i	i	98.3	i	i
C#CC1c2ccccc2CCN1CC=C (stereo unspecified)	i	nt	nt	nt	nt	nt
CC(=NC1CCCC1)c1c(C)[nH]n(-c2nc3ccccc3s2)c1=O	nt	i	i	93	i	i
Cc1noc(C)c1S(=O)(=O)N(C)C[C@@H]1OCCCC[C@H](C)Oc2ccc(NC(=O)CCCN(C)C)cc2C(=O)N([C@H](C)CO)C[C@H]1C	i	nt	nt	nt	nt	nt
CCc1ccc(N=C2NC(=O)/C(=C/c3cc(OC)c(OC)c(OC)c3)S2)cc1	i	i	i	i	i	i
Cc1ccc(C(=O)c2coc3ccc(O)cc23)cc1	i	i	i	i	i	i
O=C(NC[C@@H]1[C@@H](c2ccccc2)[C@@H](CO)N1Cc1ccccn1)NC1CCCC1	i	nt	nt	nt	nt	nt
COc1ccc(Br)cc1CNc1ccc2[nH]c(=O)[nH]c2c1	i	i	nt	99	i	i
COc1ccc2c3c([nH]c2c1)[C@@H](CO)N(C(=O)C1CC1)CC31CN(Cc2nccs2)C1	i	nt	nt	nt	nt	nt
COc1cc(/C=C2\SC(=S)N(NC(=O)c3ccccc3O)C2=O)ccc1O	i	i	i	99	i	i
COc1cc(/C=N/O)cc(Br)c1OC	nt	i	i	90	i	i
O=C(NNc1ccccc1)C(=O)NNS(=O)(=O)c1ccc(CCCl)cc1	i	i	nt	99	i	i
COc1cc(/C=N/NC(=O)CN(Cc2ccco2)S(=O)(=O)c2ccccc2)ccc1O	nt	i	i	99.8	i	i
COc1ccc2c3c([nH]c2c1)[C@@H](CO)N(Cc1nccs1)CC31CN(C(=O)C2CCCC2)C1	80	nt	nt	nt	nt	nt
COc1cccc(/C=N/NC(=O)c2ccc3nc[nH]c3c2)c1	i	i	nt	92.6	i	i
COc1cccc(C=Nc2ccc(N3CCOCC3)cc2)c1O	i	i	i	99	i	i
C/C=C/c1ccc([C@H]2[C@@H](CO)N(Cc3ccccn3)[C@@H]2CNC(=O)CC)cc1	i	nt	i	nt	i	nt

Assay outcomes deposited in PubChem BioAssay by several laboratories.
